Reference: PubChem BioAssay (EPA / NIEHS)
Inconclusive results are not listed. The source made the active and inactive calls. Rule for the calls: active = hit-call score of the fitted dose curve at least 0.9, where 1 is the maximum; inconclusive = response in the unintended direction; inactive = score below 0.9.

Assays:
[1] = target: human Neurotensin Receptor (NTS), NTSR1 (gene 4923) (UniProt P30989); assay: NVS_GPCR_hNTS: NovaScreen (NVS) G Protein-Coupled Receptor Assay for human Neurotensin Receptor (NTS) (AID 2283279)
Chain of human Neurotensin Receptor (NTS), NTSR1 (gene 4923) (P30989 whole entry, looked up): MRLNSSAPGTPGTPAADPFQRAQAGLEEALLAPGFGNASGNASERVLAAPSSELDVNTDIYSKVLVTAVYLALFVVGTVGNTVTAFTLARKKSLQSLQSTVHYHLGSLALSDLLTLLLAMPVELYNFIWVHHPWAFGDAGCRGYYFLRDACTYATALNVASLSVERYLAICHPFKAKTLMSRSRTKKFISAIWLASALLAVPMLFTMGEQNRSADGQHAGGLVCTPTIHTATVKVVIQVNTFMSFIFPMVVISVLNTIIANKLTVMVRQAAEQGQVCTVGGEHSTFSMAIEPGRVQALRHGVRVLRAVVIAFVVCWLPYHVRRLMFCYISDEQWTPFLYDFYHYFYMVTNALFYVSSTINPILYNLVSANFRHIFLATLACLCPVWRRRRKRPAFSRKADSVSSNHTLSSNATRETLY
Summary of the method: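 Compounds competed with a radiolabelled ligand for binding to CHO-derived human neurotensin receptor; bound signal counted after filtration, 1 h. Screened first at a single concentration of 25 uM in duplicate, then concentration series to 50 uM maximum for actives.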

[2] = target: Muscarinic acetylcholine receptor M2 (Homo sapiens) (UniProt P08172); assay: NVS_GPCR_hM2: NovaScreen (NVS) G Protein-Coupled Receptor Assay for human Muscarinic, M2 Receptor (AID 2283273)
Chain of Muscarinic acetylcholine receptor M2 (Homo sapiens) (P08172 whole entry, looked up): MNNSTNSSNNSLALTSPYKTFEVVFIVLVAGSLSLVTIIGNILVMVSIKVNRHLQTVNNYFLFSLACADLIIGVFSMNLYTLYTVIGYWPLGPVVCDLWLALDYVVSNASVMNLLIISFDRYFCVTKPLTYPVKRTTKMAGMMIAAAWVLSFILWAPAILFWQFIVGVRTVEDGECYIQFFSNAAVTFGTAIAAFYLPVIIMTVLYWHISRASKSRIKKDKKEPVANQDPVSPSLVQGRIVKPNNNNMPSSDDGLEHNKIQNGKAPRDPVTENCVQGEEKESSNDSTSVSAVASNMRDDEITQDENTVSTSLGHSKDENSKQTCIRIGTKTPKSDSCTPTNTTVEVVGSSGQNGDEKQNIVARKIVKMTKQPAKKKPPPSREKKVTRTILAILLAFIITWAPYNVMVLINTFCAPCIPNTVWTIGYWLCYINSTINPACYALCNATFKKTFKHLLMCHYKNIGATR
Procedure: (§1) NVS_GPCR_hM2 is a biochemical, single-readout assay that uses extracted gene-proteins from CHO in a cell-free assay. Measurements were taken 1 hour after chemical dosing in a 96-well plate.NVS_GPCR_hM2 is one of one assay component(s) measured or calculated from the NVS_GPCR_hM2 assay. It is designed to make measurements of radioligand binding, a form of binding reporter, as detected with scintillation counting signals by Filter-based radiodetection technology.Data from the assay component NVS_GPCR_hM2 was analyzed into 1 assay endpoint. This assay endpoint, NVS_GPCR_hM2, was analyzed in the positive analysis fitting direction relative to DMSO as the negative control and baseline of activity. Using a type of binding reporter, loss-of-signal activity can be used to understand changes in the binding as they relate to the gene CHRM2. Furthermore, this assay endpoint can be referred to as a primary readout, because the performed assay has only produced 1 assay endpoint. To generalize the intended target to other relatable targets, this assay endpoint is annotated to the gpcr intended target family, where the subfamily is rhodopsin-like receptor.
(§2) Binding assays used specific radioligands (tritiated, iodinated) with non-radioactive competitive displacement ligands in agonist or antagonist protocols (as indicated) and various reference compounds and inhibitors to titrate specific binding to receptors and transporters. Most enzyme assays (CYPs, kinases, phosphatases, proteases, HDACs) used recombinant protein and specific substrates (fluorescence mostly, some colorimetric and radioactive) and inhibitors, followed by a biochemical separation of substrate and product. All assays for the biochemical HTS were initially run in duplicate at a single concentration (10 uM for CYP450 assays and 25 uM for all others). […] Each assay was run with positive and negative controls, and concurrent controls on every plate. The follow-up (secondary) screen tested active chemical-pairs in concentration series, as well as a few additional assays not tested in the primary screen, some selected negative inactives, and several cases re-run in the concentration series for confirmatory purposes.

[3] = target: human Muscarinic, M4 Receptor, CHRM4 (gene 1132) (UniProt P08173); assay: NVS_GPCR_hM4: NovaScreen (NVS) G Protein-Coupled Receptor Assay for human Muscarinic, M4 Receptor (AID 2283274)
Chain of human Muscarinic, M4 Receptor, CHRM4 (gene 1132) (P08173 whole entry, looked up): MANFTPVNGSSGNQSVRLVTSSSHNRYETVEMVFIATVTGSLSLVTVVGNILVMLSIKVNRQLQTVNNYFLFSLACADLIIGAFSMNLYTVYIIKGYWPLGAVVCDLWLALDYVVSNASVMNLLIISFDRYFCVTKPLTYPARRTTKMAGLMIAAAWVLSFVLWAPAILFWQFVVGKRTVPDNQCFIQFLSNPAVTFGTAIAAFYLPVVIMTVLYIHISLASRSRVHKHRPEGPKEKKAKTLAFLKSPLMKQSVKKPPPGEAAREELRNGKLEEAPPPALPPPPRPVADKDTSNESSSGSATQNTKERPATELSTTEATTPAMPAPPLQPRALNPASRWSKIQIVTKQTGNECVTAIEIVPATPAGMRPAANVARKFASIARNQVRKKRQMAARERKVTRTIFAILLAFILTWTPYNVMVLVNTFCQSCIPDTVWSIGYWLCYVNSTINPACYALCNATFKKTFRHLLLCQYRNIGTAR
Procedure: as §1, with “NVS_GPCR_hM4” for “NVS_GPCR_hM2”, “plate.NVS_GPCR_hM4” for “plate.NVS_GPCR_hM2”, “NVS_GPCR_hM4,” for “NVS_GPCR_hM2,”, “CHRM4.” for “CHRM2.”
as §2, with “The follow-up (secondary) screen tested active chemical-pairs in concentration series, as well as a few additional assays not tested in the primary screen, some selected negative inactives, and several cases re-run in the concentration series for confirmatory purposes.” left out

[4] = target: Muscarinic acetylcholine receptor M1 (Homo sapiens) (UniProt P11229); assay: NVS_GPCR_hM1: NovaScreen (NVS) G Protein-Coupled Receptor Assay for human Muscarinic, M1 Receptor (AID 2283270)
Chain of Muscarinic acetylcholine receptor M1 (Homo sapiens) (P11229 whole entry, looked up): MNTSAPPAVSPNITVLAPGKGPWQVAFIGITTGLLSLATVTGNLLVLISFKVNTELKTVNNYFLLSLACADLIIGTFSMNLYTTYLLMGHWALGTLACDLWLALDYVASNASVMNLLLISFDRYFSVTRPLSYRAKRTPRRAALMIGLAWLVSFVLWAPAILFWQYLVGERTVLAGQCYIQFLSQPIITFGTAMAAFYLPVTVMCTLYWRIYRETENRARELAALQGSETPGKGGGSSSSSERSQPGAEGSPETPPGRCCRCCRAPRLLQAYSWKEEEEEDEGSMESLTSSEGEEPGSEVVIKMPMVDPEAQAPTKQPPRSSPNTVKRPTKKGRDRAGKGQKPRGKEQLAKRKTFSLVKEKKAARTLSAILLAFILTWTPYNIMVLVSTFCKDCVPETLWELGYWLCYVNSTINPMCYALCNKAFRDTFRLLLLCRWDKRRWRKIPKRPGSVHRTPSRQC
Summary of the method: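 Actives from a duplicate 25 uM single-point screen were retested in concentration series. Binding measured as displacement of a radioligand from CHO-derived receptor preparation, 1 h incubation, filtration and scintillation counting, analysed as signal loss against DMSO.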

[5] = target: human Leukotriene B4 Receptor 1 (LTB4-BLT1), LTB4R (gene 1241) (UniProt Q15722); assay: NVS_GPCR_hLTB4_BLT1: NovaScreen (NVS) G Protein-Coupled Receptor Assay for human Leukotriene B4 Receptor 1 (LTB4-BLT1) (AID 2283271)
Chain of human Leukotriene B4 Receptor 1 (LTB4-BLT1), LTB4R (gene 1241) (Q15722 whole entry, looked up): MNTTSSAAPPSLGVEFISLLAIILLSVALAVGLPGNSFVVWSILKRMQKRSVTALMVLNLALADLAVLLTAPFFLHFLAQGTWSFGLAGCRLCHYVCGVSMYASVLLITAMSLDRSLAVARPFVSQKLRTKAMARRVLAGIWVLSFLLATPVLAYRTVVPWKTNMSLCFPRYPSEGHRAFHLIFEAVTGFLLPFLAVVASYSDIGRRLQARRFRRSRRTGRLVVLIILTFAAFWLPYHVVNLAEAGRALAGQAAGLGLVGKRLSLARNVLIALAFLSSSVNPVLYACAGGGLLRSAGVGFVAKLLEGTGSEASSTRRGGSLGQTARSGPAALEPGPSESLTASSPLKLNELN
Procedure: as §1, with “NVS_GPCR_hLTB4_BLT1” for “NVS_GPCR_hM2”, “Human neutrophils” for “CHO”, “48-well plate.NVS_GPCR_hLTB4_BLT1” for “96-well plate.NVS_GPCR_hM2”, “NVS_GPCR_hLTB4_BLT1,” for “NVS_GPCR_hM2,”, “LTB4R.” for “CHRM2.”
Binding assays used specific radioligands (tritiated, iodinated) with non-radioactive competitive displacement ligands in agonist or antagonist protocols (as indicated) and various reference compounds and inhibitors to titrate specific binding to receptors and transporters. Most enzyme assays (CYPs, kinases, phosphatases, proteases, HDACs) used recombinant protein and specific substrates (fluorescence mostly, some colorimetric and radioactive) and inhibitors, followed by a biochemical separation of substrate and product. All assays for the biochemical HTS were initially run in duplicate at a single concentration (10 uM for CYP450 assays and 25 uM for all others). Assay-chemical combinations meeting a pre-defined threshold (e.g., 30% inhibition and other criteria defined below) were then run in singleton concentration-response format with maximum concentration of 20 uM for CYPs and 50 uM for all others. Each assay was run with positive and negative controls, and concurrent controls on every plate. The follow-up (secondary) screen tested active chemical-pairs in concentration series, as well as a few additional assays not tested in the primary screen, some selected negative inactives, and several cases re-run in the concentration series for confirmatory purposes.

[6] = target: Muscarinic acetylcholine receptor M3 (Homo sapiens) (UniProt P20309); assay: NVS_GPCR_hM3: NovaScreen (NVS) G Protein-Coupled Receptor Assay for human Muscarinic, M3 Receptor (AID 2283272)
Chain of Muscarinic acetylcholine receptor M3 (Homo sapiens) (P20309 whole entry, looked up): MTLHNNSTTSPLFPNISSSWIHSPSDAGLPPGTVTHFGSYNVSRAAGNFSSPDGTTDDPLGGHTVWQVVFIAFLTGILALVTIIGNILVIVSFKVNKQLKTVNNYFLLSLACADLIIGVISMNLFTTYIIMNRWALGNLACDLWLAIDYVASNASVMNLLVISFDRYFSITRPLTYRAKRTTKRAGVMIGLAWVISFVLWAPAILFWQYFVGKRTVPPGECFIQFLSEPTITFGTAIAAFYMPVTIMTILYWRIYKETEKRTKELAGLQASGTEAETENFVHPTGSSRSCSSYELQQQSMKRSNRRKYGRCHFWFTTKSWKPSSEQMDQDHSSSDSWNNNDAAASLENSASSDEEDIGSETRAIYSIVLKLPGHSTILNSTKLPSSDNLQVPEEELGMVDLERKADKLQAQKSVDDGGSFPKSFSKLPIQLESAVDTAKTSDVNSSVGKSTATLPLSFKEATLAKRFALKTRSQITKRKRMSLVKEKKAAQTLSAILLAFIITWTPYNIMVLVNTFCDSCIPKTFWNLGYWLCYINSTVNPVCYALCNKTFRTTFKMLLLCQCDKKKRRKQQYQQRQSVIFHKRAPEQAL
Summary of the method: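 Radioligand displacement binding on human M3 receptor in CHO-derived membranes, 1 h incubation, filter-based scintillation counting. Primary screen in duplicate at 25 uM; actives followed up in concentration series; loss of signal versus DMSO.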

[7] = target: human Opioid Receptor Delta 1 (Opiate D1), OPRD1 (gene 4985) (UniProt P41143); assay: NVS_GPCR_hOpiate_D1: NovaScreen (NVS) G Protein-Coupled Receptor Assay for human Opioid Receptor Delta 1 (Opiate D1) (AID 2283280)
Chain of human Opioid Receptor Delta 1 (Opiate D1), OPRD1 (gene 4985) (P41143 whole entry, looked up): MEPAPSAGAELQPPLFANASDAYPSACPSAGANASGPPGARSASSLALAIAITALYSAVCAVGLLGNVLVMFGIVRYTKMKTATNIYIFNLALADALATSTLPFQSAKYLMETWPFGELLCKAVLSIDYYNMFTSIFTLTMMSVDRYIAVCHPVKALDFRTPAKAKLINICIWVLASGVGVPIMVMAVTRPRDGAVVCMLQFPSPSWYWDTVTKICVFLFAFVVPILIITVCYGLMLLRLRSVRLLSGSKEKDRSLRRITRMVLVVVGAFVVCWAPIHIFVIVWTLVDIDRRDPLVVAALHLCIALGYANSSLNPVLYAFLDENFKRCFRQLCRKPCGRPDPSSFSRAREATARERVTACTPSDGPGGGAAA
Procedure: as §1, with “NVS_GPCR_hOpiate_D1” for “NVS_GPCR_hM2”, “plate.NVS_GPCR_hOpiate_D1” for “plate.NVS_GPCR_hM2”, “NVS_GPCR_hOpiate_D1,” for “NVS_GPCR_hM2,”, “OPRD1.” for “CHRM2.”
as §2

[8] = target: Neuropeptide Y receptor type 2 (Homo sapiens) (UniProt P49146); assay: NVS_GPCR_hNPY2: NovaScreen (NVS) G Protein-Coupled Receptor Assay for human Neuropeptide Receptor Y2 (NPY2) (AID 2283277)
Chain of Neuropeptide Y receptor type 2 (Homo sapiens) (P49146 whole entry, looked up): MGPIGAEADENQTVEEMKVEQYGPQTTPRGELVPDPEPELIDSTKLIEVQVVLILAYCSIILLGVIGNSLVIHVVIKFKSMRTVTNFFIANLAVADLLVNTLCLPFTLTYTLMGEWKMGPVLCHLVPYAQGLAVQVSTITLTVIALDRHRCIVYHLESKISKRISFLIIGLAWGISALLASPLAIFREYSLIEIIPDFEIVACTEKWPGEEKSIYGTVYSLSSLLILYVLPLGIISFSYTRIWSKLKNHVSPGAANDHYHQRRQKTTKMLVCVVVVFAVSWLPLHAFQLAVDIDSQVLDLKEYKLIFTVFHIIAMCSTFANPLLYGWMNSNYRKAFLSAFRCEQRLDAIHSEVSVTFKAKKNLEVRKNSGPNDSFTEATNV
Summary of the method: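 Chemicals were first tested in duplicate at 25 uM, then actives in singleton concentration series to 50 uM. Tracer binding to SK-N-MC-derived protein measured cell-free after 1 h via filter scintillation; signal loss relative to DMSO.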

[9] = target: human Neurokinin, NK2 Receptor, TACR2 (gene 6865) (UniProt P21452); assay: NVS_GPCR_hNK2: NovaScreen (NVS) G Protein-Coupled Receptor Assay for human Neurokinin, NK2 Receptor (AID 2283278);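 note: actives reduce bound radioligand signal relative to DMSO baseline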
Chain of human Neurokinin, NK2 Receptor, TACR2 (gene 6865) (P21452 whole entry, looked up): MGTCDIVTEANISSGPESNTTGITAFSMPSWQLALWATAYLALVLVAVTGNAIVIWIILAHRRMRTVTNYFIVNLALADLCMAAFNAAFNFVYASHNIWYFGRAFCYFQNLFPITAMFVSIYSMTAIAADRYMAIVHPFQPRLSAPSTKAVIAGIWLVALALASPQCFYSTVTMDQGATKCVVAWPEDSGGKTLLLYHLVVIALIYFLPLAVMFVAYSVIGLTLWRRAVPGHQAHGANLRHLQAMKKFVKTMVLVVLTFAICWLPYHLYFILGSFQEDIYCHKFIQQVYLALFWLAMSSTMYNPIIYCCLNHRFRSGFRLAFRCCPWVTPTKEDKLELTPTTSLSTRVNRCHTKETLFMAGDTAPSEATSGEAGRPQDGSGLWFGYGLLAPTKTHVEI
Summary of the method: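 Filter-based scintillation counting measured radioligand bound to receptor extracted from CHO cells, 4 hours after compound addition. Chemicals screened first at 25 uM in duplicate, with actives retested in concentration series relative to DMSO.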

**Q.** For `COC(=O)c1ccccc1C(=O)O`, which outcome [1] is on record?
**A.** inactive

**Q.** How did the outcome [2] turn out when `CC(=O)[C@H]1CC[C@H]2[C@@H]3CCC4=CC(=O)CC[C@]4(C)[C@H]3CC[C@]12C` was run?
**A.** inactive

**Q.** What about the outcome [3] of the same compound?
**A.** inactive

**Q.** With `CCOC(=O)C(C)Oc1ccc(Oc2nc3ccc(Cl)cc3o2)cc1` (centres undefined) as the compound, how does the AC50 [4] read?
**A.** 17.2 µM (active)

**Q.** What does the source list for `C=CCOC(Cn1ccnc1)c1ccc(Cl)cc1Cl` (centres undefined)?
**A.** AC50 [4]: 5.47 µM (active); outcome [5]: inactive; AC50 [6]: 5.02 µM (active); AC50 [2]: 2.67 µM (active); AC50 [3]: 5.37 µM (active); AC50 [7]: 4.96 µM (active)

**Q.** How did the outcome [5] turn out when `CC(C)(c1ccc(O)cc1)c1ccc(O)cc1` was run?
**A.** inactive

**Q.** And the outcome [8]?
**A.** inactive

**Q.** What about the AC50 [7] of the same compound?
**A.** 11.2 µM (active)

**Q.** Which outcome [7] does the source give for `CC(C)CCCCCCc1ccc(O)cc1` here?
**A.** inactive

**Q.** How did the AC50 [4] turn out when `CCCCOC(=O)C(C)Oc1ccc(Oc2ccc(C(F)(F)F)cn2)cc1` (centres undefined) was run?
**A.** 12.1 µM (active)

**Q.** `O=C(O)C1(C(=O)Nc2ccc(Cl)cc2Cl)CC1` was tested. Which outcome [5] did it give?
**A.** inactive

**Q.** With `CCCCC(CC)CN1C(=O)C2C3C=CC(C3)C2C1=O` (centres undefined) as the compound, how does the AC50 [6] read?
**A.** 8.81 µM (active)

**Q.** And the outcome [2]?
**A.** inactive

**Q.** `Oc1ccc(C(c2ccc(O)cc2)C(Cl)(Cl)Cl)cc1` was tested. Which AC50 [4] did it give?
**A.** 6.79 µM (active)

**Q.** And the outcome [5]?
**A.** inactive

**Q.** What about the outcome [6] of the same compound?
**A.** inactive

**Q.** And the AC50 [2]?
**A.** 4.96 µM (active)

**Q.** What about the AC50 [3] of the same compound?
**A.** 6.62 µM (active)

**Q.** What about the outcome [9] of the same compound?
**A.** inactive

**Q.** And the AC50 [7]?
**A.** 5.12 µM (active)

**Q.** With `CC(C)(C)[C@@H](O)[C@@H](Cc1ccc(Cl)cc1)n1cncn1` as the compound, how does the outcome [9] read?
**A.** inactive

**Q.** With `N[C@@H](Cc1cc(I)c(Oc2ccc(O)c(I)c2)c(I)c1)C(=O)O` as the compound, how does the outcome [9] read?
**A.** inactive

**Q.** Which outcome [6] does the source give for `C[C@]12CC[C@@H]3c4ccc(O)cc4C[C@@H](CCCCCCCCCS(=O)CCCC(F)(F)C(F)(F)F)[C@H]3[C@@H]1CC[C@@H]2O` (some centres undefined) here?
**A.** inactive

**Q.** Which AC50 [7] does the source give for `O=C(c1ccc(O)cc1O)c1ccc(O)cc1O` here?
**A.** 18.5 µM (active)
